According to PubChem BioAssay AID1159580 (chemical genetic matrix, 2015):
“And” between values parts separate entries of the source, which are not always exact repeats. Equal entries are not always repeated. In all, about 5,500 compounds went through this assay and about 2,000 (36%) were called active. Roughly 18% stayed inconclusive and do not appear here. Cut-off read from the data, not from the text of the source: active = normalized growth mostly below about 0.91 (no sharp cut-off); inconclusive = no clear call, values can overlap the other calls; inactive = mostly above about 0.92. Some of the results follow.

Experiment: chemical genetic growth profiling, strain panel (AID 1159580);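 note: tested at 20 µM; growth read once vehicle control cultures reached saturation at 30 °C; 1 = growth at the plate median or of vehicle wells; lower values mean less growth of the strain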
Conditions: S. cerevisiae deletion strains, growth OD

Measured: normalized growth

CC(NCCc1ccc(O)cc1)C(O)c1ccc(O)cc1 (centres undefined)
active: locus YAL026C, strain drs2, stronger effect = lower value 0.504 | locus YDR392W, strain spt3, stronger effect = lower value 0.189 | locus YGL253W, strain hxk2, stronger effect = lower value 0.766 | locus YHR142W, strain chs7, stronger effect = lower value 0.812
inactive: locus YAL021C, strain ccr4, stronger effect = lower value 0.997 | locus YAL030W, strain snc1, stronger effect = lower value 1.01 | locus YBL061C, strain skt5, stronger effect = lower value 0.991 | locus YBR009C, strain hhf1, stronger effect = lower value 1.04 | locus YBR021W, strain FUR4, stronger effect = lower value 0.962 | locus YBR023C, strain chs3, stronger effect = lower value 0.989 | locus YBR171W, strain sec66, stronger effect = lower value 0.994 | locus YBR229C, strain ROT2, stronger effect = lower value 0.988 | locus YBR231C, strain swc5, stronger effect = lower value 1.01 | locus YBR279W, strain paf1, stronger effect = lower value 0.978 | locus YCL011C, strain gbp2, stronger effect = lower value 0.991 | locus YCL016C, strain dcc1, stronger effect = lower value 0.968 | locus YCL029C, strain bik1, stronger effect = lower value 0.977 | locus YCL061C, strain MRC1, stronger effect = lower value 0.999 | locus YCL069W, strain vba3, stronger effect = lower value 0.973 | locus YCR088W, strain abp1, stronger effect = lower value 0.997 | locus YDL005C, strain med2, stronger effect = lower value 0.983 | locus YDL035C, strain GPR1, stronger effect = lower value 0.982 | locus YDL040C, strain nat1, stronger effect = lower value 0.99 | locus YDL074C, strain BRE1, stronger effect = lower value 0.999 | locus YDL101C, strain DUN1, stronger effect = lower value 0.985 | locus YDL134C, strain PPH21, stronger effect = lower value 0.977 | locus YDL185W, strain tfp1, stronger effect = lower value 0.979 | locus YDL192W, strain arf1, stronger effect = lower value 0.982 | locus YDR001C, strain nth1, stronger effect = lower value 0.998 | locus YDR069C, strain doa4, stronger effect = lower value 1.01 | locus YDR101C, strain arx1, stronger effect = lower value 0.997 | locus YDR137W, strain rgp1, stronger effect = lower value 0.982 | locus YDR150W, strain NUM1, stronger effect = lower value 0.994 | locus YDR159W, strain sac3, stronger effect = lower value 1 | locus YDR162C, strain NBP2, stronger effect = lower value 0.984 | locus YDR195W, strain ref2 0.99 | locus YDR297W, strain sur2, stronger effect = lower value 1.01 | locus YDR318W, strain mcm21, stronger effect = lower value 0.986 | locus YDR334W, strain swr1, stronger effect = lower value 0.984 | locus YDR335W, strain msn5, stronger effect = lower value 0.952 | locus YDR388W, stronger effect = lower value 0.981 | locus YDR502C, strain sam2, stronger effect = lower value 0.983 | locus YEL003W, strain gim4, stronger effect = lower value 0.999 | locus YEL037C, strain rad23, stronger effect = lower value 0.954 | locus YEL061C, strain CIN8 (second series), stronger effect = lower value 0.989 | locus YEL061C, strain CIN8, stronger effect = lower value 0.993 | locus YER015W, strain faa2, stronger effect = lower value 0.995 | locus YER016W, strain bim1, stronger effect = lower value 0.984 | locus YER110C, stronger effect = lower value 0.977 | locus YER111C, strain swi4, stronger effect = lower value 0.979 | locus YER155C, strain BEM2 (second series), stronger effect = lower value 0.948 | locus YER155C, strain BEM2, stronger effect = lower value 0.983 | locus YER167W, strain BCK2, stronger effect = lower value 0.983 | locus YFR010W, strain ubp6, stronger effect = lower value 0.922 | locus YGL078C, strain dbp3, stronger effect = lower value 0.984 | locus YGL086W, strain mad1, stronger effect = lower value 0.987 | locus YGL167C, strain pmr1, stronger effect = lower value 0.997 | locus YGL173C, strain kem1, stronger effect = lower value 1.02 | locus YGL227W, strain vid30, stronger effect = lower value 0.993 | locus YGL240W, strain doc1, stronger effect = lower value 1.02 | locus YGL248W, strain PDE1, stronger effect = lower value 0.996 | locus YGR078C, strain PAC10, stronger effect = lower value 1 | locus YGR135W, strain pre9, stronger effect = lower value 0.972 | locus YGR229C, strain SMI1, stronger effect = lower value 0.989 | locus YGR252W, strain gcn5, stronger effect = lower value 0.946 | locus YHR013C, strain ard1, stronger effect = lower value 0.953 | locus YHR027C, strain rpn1, stronger effect = lower value 1.01 | locus YHR030C, strain SLT2, stronger effect = lower value 0.986 and 1 | locus YHR079C, strain IRE1 (second series), stronger effect = lower value 0.979 | locus YHR079C, strain IRE1, stronger effect = lower value 1.01 | locus YHR094C, strain hxt1, stronger effect = lower value 0.978 | locus YHR129C, strain ARP1, stronger effect = lower value 0.986 | locus YHR200W, strain rpn10, stronger effect = lower value 0.985 | locus YIL066C, strain RNR3, stronger effect = lower value 0.99 | locus YIL073C, strain SPO22, stronger effect = lower value 0.946 | locus YIL125W, strain kgd1, stronger effect = lower value 0.99 | locus YIR030C, strain dcg1, stronger effect = lower value 0.983 | locus YJL092W, strain hpr5, stronger effect = lower value 0.973 | locus YJL095W, strain BCK1 (second series), stronger effect = lower value 0.998 | locus YJL095W, strain BCK1, stronger effect = lower value 1.03 and 1.02 | locus YJL115W, strain asf1, stronger effect = lower value 0.975 | locus YJL129C, strain trk1, stronger effect = lower value 0.973 | locus YJL134W, strain LCB3, stronger effect = lower value 0.99 | locus YJL154C, strain vps35, stronger effect = lower value 0.983 | locus YJL164C, strain tpk1, stronger effect = lower value 0.987 | locus YJL166W, strain qcr8, stronger effect = lower value 1.03 | locus YJL168C, strain set2, stronger effect = lower value 0.983 | locus YJL187C, strain SWE1 (second series), stronger effect = lower value 1 | locus YJL187C, strain SWE1, stronger effect = lower value 0.998
